Screening data deposited in PubChem BioAssay by National Center for Advancing Translational Sciences (NCATS).
FLuc counter = firefly luciferase modulation, counter-screen for miR-21 project. P08659. purified FLuc, Km substrates, luminescence inhibition. Potency, µM (top dose mostly 57.5 µM), inactives show top-dose activity change, negative = inhibition, hits mostly inhibitors. actives 6.9% (n = 360,000). AID 588342;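 further: plate controls were vehicle for no effect and reference inhibitor for full effect; nearly all actives have a fitted effect of over 55% in size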
Target sequence (P08659 whole entry, looked up): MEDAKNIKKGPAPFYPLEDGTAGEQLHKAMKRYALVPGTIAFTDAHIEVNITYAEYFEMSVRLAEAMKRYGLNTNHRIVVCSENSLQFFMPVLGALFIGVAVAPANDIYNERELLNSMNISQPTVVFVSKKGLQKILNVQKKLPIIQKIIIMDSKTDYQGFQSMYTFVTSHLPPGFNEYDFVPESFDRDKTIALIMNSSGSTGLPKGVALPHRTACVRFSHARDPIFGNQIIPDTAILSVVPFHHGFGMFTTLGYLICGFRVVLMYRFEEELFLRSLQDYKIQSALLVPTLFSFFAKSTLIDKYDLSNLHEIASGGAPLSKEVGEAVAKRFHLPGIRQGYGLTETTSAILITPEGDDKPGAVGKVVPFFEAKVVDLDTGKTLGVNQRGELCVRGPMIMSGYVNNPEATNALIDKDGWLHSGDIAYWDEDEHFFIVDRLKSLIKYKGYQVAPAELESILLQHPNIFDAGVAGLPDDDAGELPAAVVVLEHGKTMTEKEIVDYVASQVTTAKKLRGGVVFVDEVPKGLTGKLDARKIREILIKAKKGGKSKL
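Biochemical qHTS of compounds, final roughly 60 µM downward over six points, against 10 nM purified firefly luciferase using Km concentrations of substrates (10 uM D-luciferin, 10 uM ATP) in Tris acetate pH 7.5 buffer; luminescence output.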
NPC1 prom act = activators of NPC1 promoter; Potency, µM (titrated, usually from 9.22 µM), for inactives: at the top dose activation, actives largely listed as activators; actives 2.4% (n = 320,000); Huh7 NPC1 promoter luciferase reporter, 24 h; AID 485313; further: % of control where 0% means no effect; nearly all actives have a fitted effect of over 60% in size
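Luminescence read-out of NPC1 promoter-driven luciferase in stably transfected Huh7 cells; compounds delivered in DMSO and left 24 h at 37C, 5% CO2, qHTS titration format.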
Rab9 promoter act = activators of Rab9 promoter. Potency, µM (series often up to 9.22 µM), for the others: at the highest dose activation, negative = inhibition, most hits filed as activators. actives 2.8% (n = 320,000). Huh7 Rab9 promoter-luciferase reporter, luminescence, 24 h; further: % of control where 0% means no effect; nearly all actives have a fitted effect of over 60% in size
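Cell-based reporter: Huh7 stable for Rab9 promoter-driven luciferase, plated in reduced-serum medium with 10% FBS at 1500 cells/well, compound-treated 24 h at 37 °C, luminescence read after 10 min reagent.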
SMN2 splice up = increases expression of the SMN2 splice variant. HEK293 SMN2-luciferase splicing reporter, luminescence, 30-36 h. Potency, µM (titrated, usually from 46.1 µM), for the others: at the highest dose activity change, positive = activation, most hits filed as activators. actives 2.8% (n = 210,000). AID 1458; further: % of control where 0% means no effect; nearly all actives have a fitted effect of over 55% in size
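qHTS luciferase splicing reporter: luminescence rises when SMN2 exon 7 is included in transfected HEK293 cells. Compound exposure lasted 30-36 h at 37C, with 4.5 mM final sodium butyrate as control, followed by a ONE-Glo read.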
KinaseGlo FLuc = blocks Kinase-Glo luciferase, a counter-screen artifact | actives 0.28% (n = 200,000) | Potency, µM (doses to about 38.3 µM), inactives show at the top dose activity change, negative = inhibition, usual class: inhibitors | Kinase-Glo luciferase, ATP luminescence, 8 min | AID 1379 | Q27757; further: on the % scale 0 is the no-effect control and ±100 the full control effect; nearly all actives have a fitted effect of over 60% in size
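Luminescence was the read-out, taken after 8-minute incubation at ambient temperature. Luciferase turned over luciferin with 10 uM ATP in imidazole pH 7.2 buffer containing KCl, MgCl2, Tween 20 and BSA.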
ELG1 genotox = inducers of genotoxicity in HEK293T ELG1-luciferase cells; HEK293T ELG1-luciferase reporter, luminescence, 16 h; Potency, µM (highest dose often 46 µM), without a hit: top-dose activity change, positive = activation, usual class: activators; actives 1.3% (n = 330,000); AID 504466; further: % of control where 0% means no effect; nearly all actives have a fitted effect of over 60% in size
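HEK293T cells expressing luciferase-tagged ELG1 were treated with compound or DMSO for 16 hr at 37°C. Luciferase activity was then read after 30 min with ONE-Glo at room temperature; rising signal flags genetic stress.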
* = called active by the depositor. This is a sample that favours compounds with a hit; in the whole collection about 7.5% have one here. The call rests on the fitted dose curve; in most records, active means well fitted curve in the direction sought with a large enough effect; inconclusive means small, poorly fitted or top-dose-only effect, or another doubt; inactive means no such curve, though single readings can be large; an effect the other way counts as inactive or inconclusive. Potency means the concentration at half of the fitted maximal effect.

`O=C(NCCc1ccccc1)c1ccc([N+](=O)[O-])cc1` gave FLuc counter 3µM*, NPC1 prom act 0.4µM*, Rab9 promoter act 0.45µM*, SMN2 splice up 11µM*, KinaseGlo FLuc -3% and ELG1 genotox inconclusive.
For CCOC(=O)N1CCC(N2Cc3cccc(C(=O)Nc4ccc(OCC)cc4)c3C2=O)CC1 the results were FLuc counter 12µM*, NPC1 prom act 1%, Rab9 promoter act -2% and ELG1 genotox -7%.
`C=CCn1c(C)cc(-c2csc(NCC)n2)c1C` gave FLuc counter 15µM*, NPC1 prom act 23%, Rab9 promoter act -4%, KinaseGlo FLuc -10% and ELG1 genotox -8%.
For COc1ccc(-c2nc3cc(C)ccn3c2NCc2ccc3c(c2)OCO3)cc1 the results were FLuc counter 17µM*, NPC1 prom act 15%, Rab9 promoter act inconclusive, KinaseGlo FLuc -12% and ELG1 genotox 2%.
Screening c1ccc(-c2ccc(-c3ccccn3)s2)nc1 returned FLuc counter 1.5µM*, NPC1 prom act inconclusive, Rab9 promoter act 4µM* and ELG1 genotox inconclusive.
`COc1cc(-c2nc(-c3ccc(NC(=O)c4ccc5c(c4)OCO5)cc3)no2)cc(OC)c1OC` gave FLuc counter inconclusive, NPC1 prom act 2%, Rab9 promoter act -1%, SMN2 splice up 73%, KinaseGlo FLuc -9% and ELG1 genotox 13µM*.
Screening CCOc1cc(/C=N/O)ccc1OCc1ccc(C)cc1 returned FLuc counter inconclusive, NPC1 prom act 0%, Rab9 promoter act 18%, SMN2 splice up 25%, KinaseGlo FLuc -2% and ELG1 genotox inconclusive.
O=C(Nc1cccc(Cl)c1)N1CCc2ccccc2C1 was read as FLuc counter 9.5µM*, NPC1 prom act 2.8µM*, Rab9 promoter act 3.2µM* and ELG1 genotox inconclusive.
For CS(=O)(=O)N1CCN(c2nc(-c3ccc(F)cc3)cs2)CC1 the results were FLuc counter 11µM*, NPC1 prom act 11%, Rab9 promoter act 14%, SMN2 splice up -25%, KinaseGlo FLuc -6% and ELG1 genotox -1%.
Screening O=C(CC1CCCC1)Nc1ccc(Br)cc1 returned FLuc counter 17µM*, NPC1 prom act inconclusive, Rab9 promoter act inconclusive and ELG1 genotox inconclusive.
For CCN(CC)c1ccc2nc3c(=O)n(C)c(=O)n(C)c3nc2c1 the results were FLuc counter -20% and SMN2 splice up -18%.
`COc1ccccc1-n1c(SCC(=O)Nc2cc(C)on2)nc2c([nH]c3ccccc32)c1=O` gave FLuc counter 0%, NPC1 prom act -3%, Rab9 promoter act 1% and ELG1 genotox -8%.
For Cc1nc(N2CCOCC2)c2cc(-c3ccccc3)sc2n1 the results were FLuc counter 21µM*, NPC1 prom act 1%, Rab9 promoter act -4%, SMN2 splice up -5%, KinaseGlo FLuc 11% and ELG1 genotox 2%.
`CCOC(=O)C1=C(COC(=O)COc2ccc(Br)cc2)NC(=O)NC1C` (stereo not given) gave FLuc counter -1%, NPC1 prom act 19%, Rab9 promoter act 12% and ELG1 genotox -3%.
For O=C(Nc1ccccc1)O/N=C/c1ccncc1 the results were FLuc counter inconclusive, NPC1 prom act 3%, Rab9 promoter act 5%, SMN2 splice up 2%, KinaseGlo FLuc 2% and ELG1 genotox 7%.
Cc1ccccc1C(OCC(O)CN1CCN(CCO)CC1)c1ccccc1 (stereo not given) was read as FLuc counter 1%, NPC1 prom act -4%, Rab9 promoter act -5% and ELG1 genotox 0%.
`Cc1cc(/C=N/NC(=O)C(O)(c2ccccc2)c2ccccc2)c(C)n1-c1ccccc1` gave FLuc counter inconclusive, NPC1 prom act -4%, Rab9 promoter act -1%, SMN2 splice up inconclusive, KinaseGlo FLuc 0% and ELG1 genotox -3%.
